# Measured values as given in PubChem BioAssay (NCI).
# This is part of a sample that, as a whole, favours compounds with a hit. Of some 79,000 tested, about 15% had one in any assay. Activity calls are given as the source filed them. Cut-off read from the data, not from the text of the source: active = growth inhibition above about 70%; inactive = the rest. Where a SMILES comes first, the peptide text is derived from it. [ ]: non-standard residue; d: D form. The star is where a group is joined. ξ: configuration not given here. X14 = COC1=CC(=O)N(C(=O)C(O*)C(C)C)C1Cc1ccccc1; ξNMe2Val = CC(C)C(C(=O)*)N(C)C; NMeV = CN[CH](C(=O)O)C(C)C
# Experiment: NCI Yeast Anticancer Drug Screen. Data for the sgs1 mgt1 strain (AID 161);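 note: 0% = growth of cultures given vehicle only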
# Conditions: S. cerevisiae sgs1 mgt1 strain, at 50.0 µM, stronger effect = higher value
# Experimental: Growth inhibition of yeast strains with defined genetic alterations is measured as a screen for potential anti-cancer activity. Selected strains with alterations in DNA damage repair or cell cycle control were exposed to compounds and growth inhibition was measured relative to vehicle treated controls. The strain used in this assay is sgs1 mgt1
row,Compound,growth inhibition
1,N#CS.N=C=S.N=C=S.[Co+3].[NH-]CC[NH-].[NH-]CC[NH-],36.4% (inactive)
2,C1CC[N+]2=C(C1)OCCC2,6.75% (inactive)
3,COc1ccc(C=C(C#N)C#N)cc1OC,-1.95% (inactive)
4,N#CC(C#N)=Cc1ccccc1[N+](=O)[O-],8.3% (inactive)
5,CN(C)C(=O)CCCc1ccc(N(CCCl)CCCl)cc1,5.3% (inactive)
6,COC12CC3(C)C(C4=CC(=O)OC4)CCC3(O)C3CCC4=CC(=O)CCC4(CO1)C32 (stereo not given),-11.4% (inactive)
7,CN1CCC(O)(c2ccccc2)C(C(O)c2ccccc2)C1 (stereo not given),17.9% (inactive)
8,CNC1=C(N2CC2)C(=O)C(NC)=C(N2CC2)C1=O,17.9% (inactive)
9,CN1C(c2cccnc2)=NCC12CCCC2,6.45% (inactive)
10,CC(=O)CC(C)=O,-3% (inactive)
11,NC(=O)c1c[se]c(C2OC(CO)C(O)C2O)n1 (stereo not given),-9.75% (inactive)
12,COC1=CC(=O)N(C(=O)C(OC(=O)C2CCCN2C(=O)C2CCCN2C(=O)C(C(C)C)N(C)C(=O)C(NC(=O)C(C(C)C)N(C)C)C(C)C)C(C)C)C1Cc1ccccc1 (stereo not given) (ξNMe2Val-V[NMeV]PP-X14; configuration not given here),-4.25% (inactive)
13,NC1C(=O)NC(=O)NC1=O,8.4% (inactive)
14,CC1(C)N=C(N)N=C(N)N1c1ccc(OCCCOc2ccc(S(=O)(=O)F)cc2)cc1,89.1% (active)
15,CCCCOP(=S)(OCCCC)Oc1ccc(Cl)cc1Cl,-0.55% (inactive)
16,C[N+](C)(C)CC1CCCC(C[N+](C)(C)C)C1=NO (stereo not given),-4.85% (inactive)
17,COc1cccc(N2CCNCC2)c1,12.4% (inactive)
18,O=C1C(Br)=C(N2CC2)C(=O)C(Br)=C1N1CC1,90.5% (active)
19,CC(C)=CC1CC(=[N+]=[N-])C(=O)C1(C)C (stereo not given),17% (inactive)
20,S=C1c2ccc(Cl)cc2-n2cnnc2C2CSCN12 (stereo not given),7.9% (inactive)

row,Compound,growth inhibition
1,CN(C)CCNc1nc2c(no[n+]2[O-])c2ccccc12,-14.3% (inactive)
2,Cc1ccc(N2CCNCC2C)cc1 (stereo not given),-4.6% (inactive)
3,CC1(C)N=C(N)N=C(N)N1c1ccc(CCCCc2cc(Cl)ccc2S(=O)(=O)F)c(Cl)c1,99.5% (active)
4,CC(C)NCCc1c[nH]c2ccccc12,12.4% (inactive)
5,COS(=O)(=O)c1ccc(C)cc1,-8.2% (inactive)
6,CCOP(=S)(Oc1ccccc1[N+](=O)[O-])c1ccccc1 (stereo not given),12.6% (inactive)
7,CCC[P+](CCC)(CCC)CCCCCCCCCC[P+](CCC)(CCC)CCC,2.05% (inactive)
8,CNC(=O)CCl,-0.45% (inactive)
9,O=N[O-].O=N[O-].[Co].[NH-]CC[N-]CCO.[NH-]CC[N-]CCO,17.1% (inactive)
10,c1ccc([As](c2ccccc2)c2ccccc2)cc1,-7.9% (inactive)
11,CN1CN(c2ccccc2)C2(CCN(Cc3csc4ccccc34)CC2)C1=O,-47.5% (inactive)
12,CCC[CH2][Sn]([CH2]CCC)[CH2]CCC.CCC[CH2][Sn]([CH2]CCC)[CH2]CCC,99.7% (active)
13,Cc1cc(N)ccc1N,14.2% (inactive)
14,Cc1cccnc1NN=O,-23.8% (inactive)
15,CCC1CN(CC(=O)c2ccc(Br)cc2)CCO1 (stereo not given),39.9% (inactive)
16,O=S(=O)(F)c1ccccc1S(=O)(=O)Cl,15.6% (inactive)
17,CC(=O)C(I)C(C)=O.[Cr],8.6% (inactive)
18,Cc1ccc(O)cc1C,26% (inactive)
19,N#CC(C#N)=Cc1ccc(F)cc1,-18.7% (inactive)
20,CC(Br)C(N)=O (stereo not given),-14.1% (inactive)
